# KKLEB tox: cytotoxicity in KKLEB CF airway cells, primary screen, cytotoxicity control for CF NF-kB inhibitor project, cell-based, uHTS, fluorescence assay plates; 360,000 tested, 0.36% active; activity change (cytotoxicity), % at 5 µM; KKLEB CF airway cells viability, ATPlite luminescence, overnight; active compounds read low; cells stimulated with P. aeruginosa culture filtrate;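 active = corrected activity change at or below -50% at 5 µM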
# HIF-2a inh: HIF-2a reporter inhibitors, primary screen, luminescence, 786-0 RCC cells; 786-0 RCC cells HIF-2a reporter, luciferase luminescence, overnight; inhibition, % at 18.8 µM; 360,000 tested, 0.72% active; AID 624352, 2012;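 active = inhibition of the luminescence signal of 40% or more relative to plate controls, in a single-dose primary screen at 18.75 µM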
# CF NFkB inh: inhibitors of PAF-induced NF-kB signaling, primary screen, cell-based, GFP fluorescence, uHTS | KKLEB NF-kB-GFP reporter, GFP fluorescence overnight | inhibition, % at 5 µM | 360,000 tested, 0.86% active;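 active = at least 50% inhibition at 5 µM, scaled per plate between neutral and stimulator controls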;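 also: PAF is a Pseudomonas aeruginosa culture filtrate used as stimulus; plate controls were PAF-stimulated DMSO wells for no effect and unstimulated DMSO wells for full effect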
# Peg3 prom inh: Peg3 promoter-driven luciferase inhibitors, primary screen, cell-based, HeLa, luciferase luminescence; HeLa PEG-Prom luciferase reporter, overnight; inhibition, % at 20 µM; 360,000 tested, 1.7% active;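 active = inhibition of at least 50% at 20 µM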
# Shn3 3UTR inh: reduction of Shn3 3'UTR firefly luciferase signal, primary screen, Schnurri-3 inhibitor project, cell-based, Clone20 osteoblasts, set 2; inhibition, % at 12.5 µM; 360,000 tested, 0.52% active; AID 588674, 2011; Clone20 osteoblast Shn3 3'UTR firefly luciferase, 24 h;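 active = mean inhibition of at least 75% with every replicate also reaching 75%; inconclusive = mean inhibition at least 75% but some replicate below; inactive = mean inhibition below 75%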;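 also: 0% = median of neutral control wells and 100% = pilot-screen positive control compound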
# MITF TRPM1 inh: inhibitors of MITF-dependent TRPM1 promoter reporter, primary screen, cell-based, SK-MEL-5, single point, luciferase; AID 488899, 2010; 330,000 tested, 0.83% active; inhibition, % at 12.5 µM; SK-MEL-5 TRPM1 promoter luciferase, 24 h;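 active = mean inhibition across replicates of 60% or more, whatever share of single replicates reaches that level; inconclusive = some that reach 60%, reason not given; inactive = mean inhibition across replicates below 60%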
# Mdm2-MdmX confirm: retested Mdm2-MdmX interaction blockers, confirmation, cell-based, luminescence, single concentration, set 2. shares compounds with HIF-2a inh. SaOS-2 split-luciferase Mdm2/MdmX complementation. inhibition, % at 8 µM. 740 tested, 99% active. AID 504601, 2011;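 active = mean inhibition of the luminescence signal across two replicates at or above 26 percent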
# Target sequence (O15151 whole entry, looked up): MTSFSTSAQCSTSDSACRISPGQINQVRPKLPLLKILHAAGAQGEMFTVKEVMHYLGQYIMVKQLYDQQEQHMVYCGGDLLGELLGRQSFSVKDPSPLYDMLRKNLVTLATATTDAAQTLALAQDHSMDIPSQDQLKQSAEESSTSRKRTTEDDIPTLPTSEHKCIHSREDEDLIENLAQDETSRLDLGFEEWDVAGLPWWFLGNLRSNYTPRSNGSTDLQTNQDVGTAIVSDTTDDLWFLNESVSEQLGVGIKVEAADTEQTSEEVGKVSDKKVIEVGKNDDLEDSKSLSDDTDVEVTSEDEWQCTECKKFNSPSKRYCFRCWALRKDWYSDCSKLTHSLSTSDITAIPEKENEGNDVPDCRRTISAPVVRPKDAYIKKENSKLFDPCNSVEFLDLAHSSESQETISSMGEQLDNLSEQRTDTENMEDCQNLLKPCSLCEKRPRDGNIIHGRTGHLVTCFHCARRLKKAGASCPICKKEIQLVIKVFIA
# Target sequence (Q00987 whole entry, looked up): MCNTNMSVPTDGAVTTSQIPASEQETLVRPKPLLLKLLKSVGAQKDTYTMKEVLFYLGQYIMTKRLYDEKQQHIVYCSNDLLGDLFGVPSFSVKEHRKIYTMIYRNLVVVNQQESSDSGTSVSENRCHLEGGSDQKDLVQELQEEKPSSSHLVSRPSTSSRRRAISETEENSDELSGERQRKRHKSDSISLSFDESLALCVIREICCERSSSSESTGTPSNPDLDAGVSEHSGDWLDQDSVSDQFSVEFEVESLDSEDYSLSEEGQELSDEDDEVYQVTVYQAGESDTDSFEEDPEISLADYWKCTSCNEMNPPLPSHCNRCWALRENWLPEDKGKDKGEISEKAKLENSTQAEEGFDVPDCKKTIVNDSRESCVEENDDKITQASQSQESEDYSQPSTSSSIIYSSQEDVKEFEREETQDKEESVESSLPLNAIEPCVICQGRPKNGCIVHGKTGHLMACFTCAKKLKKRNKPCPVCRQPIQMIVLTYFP
# HIF-2a conf: HIF-2a reporter inhibitor retest, confirmation, luminescence, 786-0 RCC cells. shares compounds with HIF-2a inh. HIF-2a luciferase reporter luminescence, overnight. inhibition, % at 18.8 µM. 1,800 tested, 56% active;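 active = mean inhibition across four replicates of at least 40 percent at the single tested concentration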
# HIF-1a counter: HIF-1a luciferase reporter signal reduction – MiaPaCa-2 cells, single concentration, counter-screen for HIF-2a inhibitor project, confirmation. shares compounds with HIF-2a inh. MiaPaCa-2 HIF-1a luciferase reporter, desferoxamine, overnight. inhibition, % at 18.8 µM. 1,800 tested, 72% active. AID 651589, 2012;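 active = mean inhibition of the reporter signal across four replicates at the single tested dose of 50% or more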
# Active calls of the source: *; ? = inconclusive; / = no result given. Sampled rows, rich in hits. Any-hit rate of the full collection: about 2.8%.
SMILES,KKLEB tox,HIF-2a inh,CF NFkB inh,Peg3 prom inh,Shn3 3UTR inh,MITF TRPM1 inh,HIF-2a conf,HIF-1a counter,others
CC1CCc2nc(/C(C#N)=C/c3ccncc3)sc2C1 (stereo not drawn),2.7,-301.0,11.7,-204.6,-75.3,-41.6,/,/,
Cc1ccc2sc(N(CCCN(C)C)C(=O)c3ccc(S(=O)(=O)N4CCOCC4)cc3)nc2c1C,-5.3,14.2,19.6,-25.6,-18.6,-7.5,/,/,
Cc1ccc(C)c(OCc2ccc(C(=O)NN)o2)c1,-0.5,40.1*,-17.5,-1.9,8.0,-7.7,28.6,-3.8,
COc1ccc(N2CC(C(=O)Nc3cc(C)ccn3)CC2=O)cc1 (stereo not drawn),-20.7,10.4,23.4,4.2,-2.9,-11.1,/,/,
CC(C)(C)c1ccc(Oc2ccc(NC(=O)c3ccccc3C(=O)O)cn2)cc1,-11.8,56.0*,9.8,12.4,44.1,/,51.0*,34.6,
O=C(Nc1cc2ccccc2oc1=O)c1ccccc1,-7.9,40.0*,-28.0,53.5*,21.6,63.2*,68.3*,62.7*,
COc1ccccc1-[n+]1c(C)cc(/C=C2\Sc3ccccc3N2C)cc1C,-43.0,57.4*,-32.1,67.3*,77.6,92.5*,/,/,Mdm2-MdmX confirm=103.2*
O=C(Nc1ccc(S(=O)(=O)Nc2nccs2)cc1)c1cccc(N2C(=O)c3ccccc3C2=O)c1,-3.5,3.7,-4.6,-11.9,5.3,-10.5,/,/,
COc1ccc(C2(c3ccc(OC)cc3)NC(=O)N(CC(=O)Nc3ccccc3C(F)(F)F)C2=O)cc1,5.5,14.1,-1.4,7.0,16.8,-3.7,/,/,
Cc1ccc(S(=O)(=O)NCc2ccccc2)cc1C(=O)N(C)Cc1ccc(F)cc1,-7.3,5.7,1.7,20.7,-2.2,8.8,/,/,
O=C(NCc1ccco1)/C(=C/c1cccc(C(F)(F)F)c1)c1nc2ccccc2[nH]1,-17.0,41.1*,19.3,50.3*,-19.1,49.2,12.5,55.5*,
CC(C)(C)c1ccc(C(=O)Nc2sc3c(c2C(=O)O)CCC3)cc1,2.8,95.9*,-7.7,23.8,28.5,66.2*,95.6*,75.2*,
Cc1ccccc1CS(=O)(=O)c1ncc(Cl)c(C(=O)Nc2ccc(F)cc2)n1,-98.6*,92.6*,88.6*,107.5*,94.6*,91.0*,74.3*,51.0*,Mdm2-MdmX confirm=103.0*
C/C(=N\NC(=O)c1cccc(Br)c1)c1ccccn1,-11.8,-87.2,-38.0,-64.4,?,57.7,/,/,Mdm2-MdmX confirm=82.7*
Cc1ccc(C(=O)C(C(=O)/C=C/c2ccccc2)=C2SCCCS2)cc1,-7.3,92.9*,-3.1,109.5*,-2.2,86.2*,86.3*,102.9*,Mdm2-MdmX confirm=103.2*
CC(=O)Nc1cccc(-c2csc(N)n2)c1,2.9,5.2,-20.0,0.9,-18.9,-9.4,/,/,
CCN(CC)c1ccc(C=O)c(OC)c1,5.9,19.2,16.5,0.7,9.2,5.3,/,/,
COc1ccc(C(=O)N2CCN(c3ccccc3Cl)CC2)cc1S(=O)(=O)NC1CC1,-9.2,16.7,5.8,-19.8,13.4,4.0,/,/,
COc1ccc(CN(C)CC(=O)NC2CCCc3ccccc32)cc1OC (stereo not drawn),-16.4,12.1,2.0,12.7,-5.5,3.9,/,/,
Cc1ccc2sc(N(CCCN(C)C)C(=O)CCS(=O)(=O)c3ccccc3)nc2c1C,-81.0*,88.2*,91.8*,107.5*,57.0,33.2,24.2,77.5*,
Cc1ncsc1CCC(=O)N1CCCC(C(=O)c2ccc3c(c2)OCO3)C1 (stereo not drawn),5.8,-52.0,4.5,-31.7,7.8,-12.4,/,/,
O=C1C(=C(c2ccccc2)N2CCOCC2)Cc2ccccc21,-6.6,91.1*,90.8*,108.5*,97.6*,/,97.6*,105.0*,
COc1ccc(-n2nc3c(N4CCC(C(=O)NCc5ccccc5C)CC4)nnc(C)c3c2C)cc1,-29.4,90.6*,35.7,103.5*,23.7,85.1*,64.7*,96.4*,Mdm2-MdmX confirm=102.7*
CCOc1ccc(/C=N/N2C(=O)C(CC(=O)Nc3ccc(F)cc3F)SC2=NC)cc1OC (stereo not drawn),3.0,49.1*,10.2,13.9,62.4,41.5,-3.7,-6.2,
O=C(Nc1cccc(-n2cnnn2)c1)c1ccc(OC(F)(F)F)cc1,-17.8,-18.2,9.7,-23.6,33.0,-7.3,/,/,
SMILES,KKLEB tox,HIF-2a inh,CF NFkB inh,Peg3 prom inh,Shn3 3UTR inh,MITF TRPM1 inh,HIF-2a conf,HIF-1a counter,others
Cc1coc2c1C(=O)C(=O)c1c-2ccc2c(C)cccc12,-28.2,-86.8,34.0,45.6,-65.3,/,/,/,
CN1CCc2c(sc(NC(=O)c3ccc([N+](=O)[O-])o3)c2C(N)=O)C1,-23.3,54.9*,81.7*,107.2*,-10.1,85.6*,55.0*,104.1*,Mdm2-MdmX confirm=101.5*
Cc1ccc2nc(Cl)c(C3CC(c4ccco4)=NN3S(C)(=O)=O)cc2c1 (stereo not drawn),0.6,-77.2,0.2,-28.8,-18.6,-2.5,/,/,
Cc1cc(NC(=O)CS(=O)(=O)c2ccc(Cl)cc2)no1,-1.1,7.0,-2.3,1.0,-19.2,-3.5,/,/,
COc1ccc(CCNC(=O)C(=O)N/N=C/c2cccs2)cc1OC,-1.1,10.6,-2.0,0.6,-1.0,-6.3,/,/,
CC(=O)c1c(C)[nH]c(C(=O)Nc2ccc(C)cn2)c1C,5.3,45.8*,-24.7,48.7,38.6,45.4,60.4*,56.4*,
CC(OC(=O)CCCSc1nc2ccccc2s1)C(=O)NC(N)=O (stereo not drawn),3.1,49.6*,-5.1,22.5,-5.9,6.8,84.5*,62.6*,
CSCCC(=O)N1CCCC(N(C)CCc2ccccc2)C1 (stereo not drawn),-1.8,3.2,-14.3,6.6,10.2,5.0,/,/,
CCOc1ccc2cc(C3CC(c4ccco4)=NN3S(C)(=O)=O)c(=O)[nH]c2c1 (stereo not drawn),0.1,31.3,15.0,16.8,-8.7,4.8,/,/,
CCc1ccc(-c2nnn(CCC(=O)OC)n2)cc1,-4.8,87.2*,2.0,-27.5,18.2,16.1,93.6*,69.7*,
COc1cc(C2c3c(-c4cc(Cl)c(C)cc4O)n[nH]c3C(=O)N2Cc2cccnc2)ccc1O (stereo not drawn),-15.7,43.3*,25.6,31.8,-12.1,2.0,31.1,60.5*,

# Screening results (PubChem)
